Assay outcomes from PubChem BioAssay.
ST2 inh: inhibitors of human ST2 (IL1RL1) binding to IL-33, primary screen, biochemical, AlphaLISA; AlphaLISA ST2-Fc/biotin-IL-33 interaction, 1 h; inhibition, % for hits at 17 µM; 2.3% of 78,000 active; Interleukin-1 receptor-like 1 (Homo sapiens), Q01638; in the data active = inhibition above about 30%
Target sequence (Q01638 whole entry, looked up): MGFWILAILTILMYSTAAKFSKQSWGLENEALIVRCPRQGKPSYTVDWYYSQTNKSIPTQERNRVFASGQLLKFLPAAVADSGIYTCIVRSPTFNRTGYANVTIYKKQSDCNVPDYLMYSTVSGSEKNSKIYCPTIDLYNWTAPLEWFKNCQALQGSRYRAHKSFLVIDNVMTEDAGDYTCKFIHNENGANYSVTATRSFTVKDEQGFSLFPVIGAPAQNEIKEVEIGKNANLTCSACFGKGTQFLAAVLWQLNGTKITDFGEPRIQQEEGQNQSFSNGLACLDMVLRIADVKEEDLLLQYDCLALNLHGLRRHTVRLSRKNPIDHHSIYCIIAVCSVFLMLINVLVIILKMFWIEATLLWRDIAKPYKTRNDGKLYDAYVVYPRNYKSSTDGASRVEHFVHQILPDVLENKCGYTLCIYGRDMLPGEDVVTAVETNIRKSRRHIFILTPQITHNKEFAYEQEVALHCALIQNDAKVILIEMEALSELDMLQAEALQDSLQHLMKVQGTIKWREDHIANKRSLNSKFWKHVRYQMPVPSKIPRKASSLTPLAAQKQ
Each line names hits and unclear results; the compound was inactive in the other large screens. The sample as a whole holds a higher share of hits than the screen did.

O=C(c1ccccc1Cl)N1CCN(c2ccc([N+](=O)[O-])c(N3CCOCC3)c2)CC1	none
COc1ccc(C2CC(=O)C3=C(C2)Nc2ccccc2NC3c2ccc(C)s2)cc1 (stereo not drawn)	ST2 inh 30.0%
O=C(Nc1ccc(S(=O)(=O)Nc2nccs2)cc1)c1ccc(Br)cc1F	none
N=C1S/C(=C\c2ccc(-c3ccc(Cl)c(C(=O)O)c3)o2)C(=O)N1c1nccs1	none
CC1=NN(c2ccc(C(=O)O)cc2)C(=O)/C1=C\c1ccc(Br)cc1	none
Cc1cc(C(=O)Nc2cc(Br)ccc2O)no1	none
O=C(Cn1cncn1)N1CCC2(CCCN(Cc3ccccc3F)C2)C1 (stereo not drawn)	none
O=C1CC(c2ccccc2)=Nc2ccccc2N1	none
Cc1ccc(C2(O)CCN(c3nc4ccccc4s3)CC2)nc1	none
N#CC1=C(N)N(c2ccccc2[N+](=O)[O-])C2=C(C(=O)CCC2)C1c1cccc([N+](=O)[O-])c1 (stereo not drawn)	ST2 inh 31%
CCCCNC(=O)Cn1cnc2c1c(=O)n(C)c(=O)n2C	none
Clc1ccc(CNc2ncnc3sc4c(c23)CCCC4)cc1	none
O=[N+]([O-])c1cc(C(F)(F)F)ccc1N1CCN(CCOc2nonc2-c2ccccc2)CC1	ST2 inh 45%
Cc1ccc(Nc2cc(C)nc(N3CCN(S(=O)(=O)c4c(C)cc(C)cc4C)CC3)n2)cc1	none
CCOc1ccc(C2=C(CN3CCOCC3)C(c3ccccc3)c3ccccc3O2)cc1 (stereo not drawn)	ST2 inh 31%
COc1ccc(C2CC(c3ccc(Br)cc3)=NN2C(=O)CCCC(=O)O)cc1 (stereo not drawn)	none
Cc1cc(N2CCCC2)nc(N2CCN(S(=O)(=O)c3ccc(Cl)cc3)CC2)n1	none
CN(Cc1cccnc1)C(Cc1ccccc1)C1CCN(C(=O)C23CC4CC(CC(C4)C2)C3)CC1 (stereo not drawn)	ST2 inh 32%
O=C(NCc1ccccc1)NS(=O)(=O)c1ccccc1Cl	none
COc1ccccc1N1CCN(C(=O)C(C)Oc2ccccc2F)CC1 (stereo not drawn)	none
Cc1cc(C)c2nc(NC(=O)c3ccc(N(C)C)cc3)sc2c1	none
Cc1cccc(/C=C2\CS/C(=C\c3cccc(C)c3)C2=O)c1	ST2 inh 55%
CC1=CC(=O)C(C(C)C)=C/C1=N\Oc1c([N+](=O)[O-])cc(Cl)cc1[N+](=O)[O-]	ST2 inh 62%
Cc1ccc(-c2nc3sccn3c2Nc2ccccc2C)cc1	none
COc1cc(-c2nc3cnccn3c2Nc2ccc3c(c2)OCCO3)ccc1O	none
Cc1ccccc1Nc1sc(C(=O)c2ccccc2)c(N)c1C#N	none
CCNc1ccc(Cl)cc1[N+](=O)[O-]	ST2 inh 31.0%
COc1ccccc1-c1ccnc(-n2ncc(C(=O)NC(c3ccncc3)c3ccc(C)cc3)c2C)n1 (stereo not drawn)	none
Cc1ccc(C2C3=C(Nc4c2c(=O)[nH]c(=O)n4C)c2ccccc2C3=O)cc1Cl (stereo not drawn)	ST2 inh 32%
CN(C)CCCn1c(-c2ccc([N+](=O)[O-])cc2)csc1=Nc1ccccc1	ST2 inh 51.0%
Cc1cc(C)n(C(=O)Cc2cccs2)n1	none
CN1CCN(Cc2cc(O)ccc2[N+](=O)[O-])CC1	none
OC1(c2ccccc2)CCN(c2nccc(CCC(F)(F)F)n2)C1 (stereo not drawn)	none
CC(=O)N1CCC(N2CC[C@H](c3nc4ccccc4s3)C2)CC1	none
O=C(NCc1ccccc1)c1cccc(Br)c1	none
c1ccc(N=c2scc(-c3ccccc3)n2Cc2cccnc2)cc1	ST2 inh 41.0%
CC(=O)N1CCN(c2ccc([N+](=O)[O-])c(NC(C)C34CC5CC(CC(C5)C3)C4)c2)CC1 (stereo not drawn)	none
OCC1CCCN1Cc1cccc(Cl)c1 (stereo not drawn)	none
Cc1ccc(S(=O)(=O)N2CCN(c3ccccc3)CC2)cc1	none
CCc1ccc(OCC(=O)NC(C)c2ccccc2)cc1 (stereo not drawn)	none
Cc1ccc(-c2nc3cc(Cl)ccc3o2)cc1NC(=O)c1ccco1	none
COc1ccc(NC(=O)CN2CCN(Cc3ccccc3F)S2(=O)=O)c(OC)c1	none
CCC(=O)Nc1ccc(NC(=O)c2nc(C(C)C)cs2)cc1Cl	none
CC(=O)N1C(=O)C(=O)c2ccccc21	none
C=CCNC(=O)C(C)N(c1ccc(OCC)cc1)S(C)(=O)=O (stereo not drawn)	none
COc1ccc(/C=c2\sc3n(c2=O)CN(c2ccc(C)cc2)CN=3)cc1	ST2 inh 31%
Cc1nc2cc(CCO)ccc2s1	none
CN(C)c1ccc(NC(=O)c2ccc(Cl)cc2)cc1	none
O=C(O)COc1ccc(C=C2C(=O)c3ccccc3C2=O)cc1Cl	none
COc1ccccc1/C=c1\sc2nnc(-c3ccc(C)cc3)n2c1=O	none
COC(=N)CN1C(=O)c2ccccc2S1(=O)=O	none
C=CCn1cc(C(=O)N2CCCCC2)c(=O)c2cc(S(=O)(=O)N3CCCCCC3)ccc21	none
O=C(C[C@@H]1CCNC[C@@H]1Cc1cc(COc2ccccc2)on1)N1CCOCC1	none
Nc1nc(-c2ccco2)nc(-c2ccco2)n1	none
CN(C(=O)CCC(=O)NC1CCCCCC1)C1CC(C)(C)NC(C)(C)C1	none
COc1cc(NC(=O)c2sc3nc(-c4ccc(F)cc4)ccc3c2N)cc(OC)c1OC	none
COc1ccc(NC(=O)N2CCN(C)CC2)cc1	none
O=C(NC(NCc1ccccc1)C(Cl)(Cl)Cl)c1ccc([N+](=O)[O-])cc1 (stereo not drawn)	none
COc1ccc2cc(C(=O)NC(C)=O)c(=Nc3cccc(F)c3)oc2c1	none
O=C(c1ccco1)N(C/C=C/c1ccccc1)CCO	none
CCN(CC)c1ccc(C=Nc2ccc([N+](=O)[O-])cc2OC)c(O)c1	none
CCc1nnc(NC(=O)c2sc3nc4c(cc3c2N)CCCCC4)s1	none
CN(C)CCNc1ccc(Cl)cc1[N+](=O)[O-]	none
Cc1ccc(CN2CCCCC2CO)c(C)c1 (stereo not drawn)	none
O=C(Nc1ccc2c(c1)OCO2)N1CCCCC1CCn1cccn1 (stereo not drawn)	none
O=C(O)CCC(CNS(=O)(=O)c1ccc([N+](=O)[O-])cc1)C(F)(F)F (stereo not drawn)	none
CC1(C)CC(=O)C=C(/C=C/c2ccc(N3N=N3)cc2)C1	ST2 inh 40%
O=C1CC(NCc2ccc(F)cc2)C(=O)N1c1ccc(F)cc1 (stereo not drawn)	none
O=C(CCCOc1ccccc1)N1CCN(c2ccc([N+](=O)[O-])cc2)CC1	none
CCCOc1ccc(/C=c2\sc3nc(=O)c(C)nn3c2=O)cc1	none
CCOc1ccccc1-c1c(C#N)c(N)nc(OC)c1C#N	none
Cc1cc(C)n(-c2ccc(C(F)(F)F)cc2[N+](=O)[O-])n1	none
C=CCn1c(=O)c(-c2ccc3ccccc3n2)cc2ccccc21	none
COc1ccc(CN(C)Cc2ccccc2)cc1	none
Fc1cccc2c1NC(c1ccc(Br)cc1)C1CC=CC21 (stereo not drawn)	ST2 inh 42%
O=C(CCc1cnccn1)NC1CC(=O)N(Cc2cccc3ccccc23)C1 (stereo not drawn)	none
CCOC(=O)c1ccc(Nc2ncnc3nc[nH]c23)cc1	ST2 inh 30%
COc1cc(NC(=O)N2C[C@@H]3C[C@H](C2)c2ccc(NS(=O)(=O)c4ccccc4)c(=O)n2C3)cc(OC)c1	none
Cc1c(N=Cc2ccccc2O)c(=O)n(-c2ccccc2)n1C	none
Cc1cnc(NCCCn2cccn2)nc1-c1cnn(C)c1	none
NC1Nc2ccccc2C1(N)CC1NC(=O)C(Cc2ccccc2)NC(=O)C(Cc2ccccc2)NC1=O (stereo not drawn)	none
